These results are taken from PubChem BioAssay (NCI).

Where “and” joins values, the source holds several entries; their conditions need not be identical. Identical values can stand only once. Compounds without any hit were thinned out: in the full panel of roughly 83,000, 20% have a hit.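 Results are percent growth after 48 hours of single-concentration exposure. 100 means growth as in untreated cells, lower positive values show inhibition; negative values down to -100 show cell death.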 Calls of active or inactive are those of the source. Rule for the calls: active = growth percent below 10; inactive = the rest.

For the assay, the system named is MDA-MB-468 breast. The experiment in a line: NCI-60 one-dose screen, 48 h (100 = growth as untreated, 0 = no growth, -100 = all killed). Particulars: 10 µM unless noted.
Consider `Cc1ccc(Cl)cc1NC(=O)N/C(N)=N/c1nc2ccccc2s1`, for which the growth is -30.1% (active).

Regarding `COc1ccc(N=Nc2c(N)nn3c(N)c(C#N)c(-c4ccccc4)nc23)cc1`, the growth was 31.7% (inactive).

For `Cc1cccc(/C=C/c2ccc(NC(=S)NCCCCN(C)C)cc2)c1`, the growth was -83.5% (active).

Turning to `COc1ccc(-c2cc(-c3ccccc3)c(C#N)c(=O)[nH]2)cc1S(N)(=O)=O`, the growth was 102% (inactive).

Take `CC(C)(C)OC(=O)N1C/C(=C\c2ccc(F)cc2)C(=O)/C(=C/c2ccc(F)cc2)C1`: the growth is -82.3% (active).

Consider `COc1cc(C=O)ccc1Oc1nc(Nc2ccc(F)cc2)nc(N(C)C)n1`, for which the growth was 36.4% (inactive) and 53.5% (inactive).

As for `N#Cc1c(-c2ccc(F)cc2)nc(SCc2ccc(F)cc2)nc1N1CCNCC1`, the growth was -72% (active).

Take `COc1ccc(-c2nc3ccc(-c4nnc(SCc5ccccc5)o4)cc3[nH]2)cc1OC`: the growth is 44.1% (inactive).

For `COc1cccc(NC(=O)c2ccc(NC(=O)CCl)s2)c1`, the growth was -14.7% (active).

Regarding `COc1ccc(/C=C/C(=O)c2ccc(S(=O)(=O)NCCNc3nc(N(C)C)nc(N4CCOCC4)n3)cc2)cc1`, the growth is 76.3% (inactive).

`COc1ccc(S(=O)(=O)Nc2ccc(-c3ccc4c(c3)NC(=O)/C4=C\c3ccc[nH]3)cc2)cc1OC`: the growth was -56.2% (active).

`C=CCSc1nnc(-c2ccc(-c3nc4ccc(Cl)cc4[nH]3)cc2)o1`: the growth was 28.6% (inactive).

For `COc1cccc(-c2ccc(/C=N/NC(=O)c3[nH]c4ccc(Br)cc4c3-c3ccccc3)s2)c1`, the growth was 7.16% (active).

As to `Nc1nn2c(-c3cc4cc(Br)ccc4oc3=O)ccnc2c1N=Nc1ccc(Br)cc1`, the growth was 39% (inactive).

For the molecule `COc1cc(/C=C/C(=O)c2cnn(-c3cc(=O)[nH]c4ccccc34)c2C)cc(OC)c1OC`, the growth was -35.3% (active).

On to `COc1ccc(-c2nc3ccc(-c4nnc(SCC(=O)Nc5ccc(/C(C)=N\O)cc5)o4)cc3[nH]2)cc1`, for which the growth is 100% (inactive).

For the molecule `CCOC(=O)c1ccc(NC(=S)NC(=O)c2cccc(NC(=O)c3ccc(C)cc3)c2)cc1`, the growth was 94.1% (inactive).

For the molecule `Cn1cc(-c2cc(N)n3nc(-c4c[nH]c5ccccc45)cc3n2)c2cc(F)ccc21`, the growth is 8.2% (active).

For the molecule `COC(=O)c1ccc(-c2c(-c3ccccc3)c(F)c3oc(C(=O)OC)c(N)c3c2-c2ccccc2)cc1`, the growth was 84% (inactive).

As for `COc1ccc(-c2cc(C(=O)OCc3ccc(Br)cc3)nn2-c2ccc(S(C)(=O)=O)cc2)cc1OC`, the growth was 64% (inactive).

As for `COc1ccc2ccccc2c1/C=C1\SC(=Nc2ccc(O)cc2)NC1=O`, the growth is -34.7% (active).

In the case of `COc1ccc2[nH]c(O)c(N=Nc3nc(-c4ccc(C#N)cc4)cs3)c2c1`, the growth is 77.5% (inactive).

Consider `Cc1ccc(C(C)C)cc1Oc1cccc(-c2c(-c3ccc(C(F)(F)F)cc3)ncn2C2CCNCC2)n1`, for which the growth was -90.3% (active).

For the molecule `Cc1cc(C2(c3cc(C)c(OCC(O)CNc4c(C)n(C)n(-c5ccccc5)c4=O)cc3C(C)C)OC(=O)c3ccccc32)c(C(C)C)cc1OCC(O)CNc1c(C)n(C)n(-c2ccccc2)c1=O` (centres undefined), the growth was -13.9% (active).
